# Laboratory results as given in PubChem BioAssay (EPA / NIEHS).
# Records with an inconclusive call do not appear. Activity calls are given as the source filed them. The calls were made as follows, unless noted: active = hit-call score of the fitted dose curve at least 0.9, where 1 is the maximum; inactive = score below 0.9.
# Legend:
# [1] = target: Thyroid hormone receptor alpha (Rattus norvegicus) + Thyroid hormone receptor beta (Rattus norvegicus) (UniProt P18113+P63059); experiment: TOX21_TR_LUC_GH3_Agonist_Followup: Tox21 GH3 Thyroid Hormone Receptor Agonism Luciferase Follow-Up Assay (AID 2283939; active = hit-call score of the fitted dose curve at least 0.9, where 1 is the maximum)
# Summary of the method: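 Agonist-mode confirmatory run: 15 concentrations (5 nM to 92 uM final) on GH3 rat pituitary cells, 24 h at 37C/5% CO2, T3 as positive control. Luminescence read with ONE-Glo after 30 min.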
# [2] = target: THRA (gene 7067) (UniProt P10827); experiment: TOX21_TRA_COA_Agonist_Followup_ratio: Tox21 Thyroid Hormone Receptor alpha Agonism through Coactivator Recruitment Follow-Up Assay, Ratio (AID 2283948)
# Summary of the method: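 Cell-free TR-FRET coactivator recruitment: GST-tagged TRα LBD (2.5 nM) with 0.10% BSA was incubated with compound, then fluorescein-SRC-2 peptide (200 nM) and Tb-anti-GST antibody (2 nM) added. 520:495 nm ratio normalized to DMSO (0%) and T3 (100%).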
# [3] = target: THRB (gene 7068) (UniProt P10828); experiment: TOX21_TRB_COA_Agonist_Followup_ratio: Tox21 Thyroid Hormone Receptor beta Agonism through Coactivator Recruitment Follow-Up Assay, Ratio (AID 2283963)
# Summary of the method: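 GST-TRb LBD 5.0 nM + 0.10% BSA + cpd; add fluorescein-SRC-2 200 nM / Tb anti-GST Ab 2 nM; TR-FRET ex 340, em 520:495; norm DMSO 0%, T3 100%.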
# [4] = target: Retinoic acid receptor RXR-alpha (Homo sapiens) (UniProt P19793); experiment: TOX21_TR_RXR_BLA_Agonist_Followup_ratio: Tox21 Thyroid Hormone Receptor beta Retinoid X Receptor alpha (RXRa) Agonism Beta-lactamase (BLA) Follow-Up Assay, Ratio (AID 2283968; active = hit-call score of the fitted dose curve at least 0.9, where 1 is the maximum)
# Summary of the method: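 Agonist mode: compounds given to RXRa-bla HEK293T cells at 11 concentrations, triplicate, 16 h at 37C/5% CO2. Readout is the 460:530 nm blue/green ratio after 2 h substrate loading at room temperature; DMSO baseline, 9-cis retinoic acid control.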
# [5] = target: PGR (gene 5241) (UniProt P06401); experiment: TOX21_PR_BLA_Followup_Agonist_ratio: Tox21 HEK293 Progesterone Receptor (PR) Agonism Beta-lactamase Follow-Up Assay, Ratio (AID 2283933; active = hit-call score of the fitted dose curve at least 0.9, where 1 is the maximum)
# Summary of the method: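 Beta-lactamase reporter readout: ratio of cleaved (ch2) to uncleaved (ch1) substrate after 2 h room-temperature loading, following 16 h compound exposure at 37C. Cells were PR-UAS-bla HEK293T in 2% charcoal-stripped FBS medium. Viability was multiplexed by CellTiter-Glo.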
# [6] = target: PGR (gene 5241) (UniProt P06401); experiment: TOX21_PR_LUC_Followup_Agonist: Tox21 HEK293 Progesterone Receptor (PR) Agonism Luciferase Follow-Up Assay (AID 2283937)
# Summary of the method: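 Agonism scored as luciferase induction over DMSO, read by ONE-Glo after 30 min at RT. Compounds were incubated 16 h at 37C on HEK293-PR-A-luc cells (3,000/well, pre-plated 5 h) previously grown 5 days in charcoal-stripped serum.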
# [7] = TOX21_PR_LUC_Followup_Agonist_viability: Viability Assessment in the Tox21 HEK293 Progesterone Receptor (PR) Agonism Luciferase Follow-Up Assay (AID 2283941; active = hit-call score of the fitted dose curve at least 0.9, where 1 is the maximum;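 also: loss of signal means cytotoxicity so actives lower viability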)
# Summary of the method: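 Cytotoxicity counter-readout in the PR-A luciferase reporter line HEK293, with 16 h compound exposure at 37C after cells were cultured in charcoal-stripped serum. Cellular ATP quantified by CellTiter-Glo luminescence.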
# [8] = CCTE_Harrill_HTTr_Viability_MCF7: CCTE's 6-hour Cell Viability Assessment for the High-Throughput Transcriptomics (HTTr) Platform, in MCF-7 cells cultured in DMEM + 10% fetal bovine serum, Harrill Lab (AID 2284010)
# Summary of the method: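 Propidium iodide exclusion, imaged by high-content analysis, gauged viability after a six-hour exposure across eight concentrations. Cells were MCF-7 grown in DMEM with 10% fetal bovine serum; fits run in both directions against DMSO.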
# [9] = CCTE_Harrill_HTTr_Apoptosis_MCF7: CCTE's 6-hour Apoptosis Assessment for the High-Throughput Transcriptomics (HTTr) Platform, in MCF-7 cells cultured in DMEM + 10% fetal bovine serum, Harrill Lab (AID 2284011)
# Summary of the method: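 High-content imaging of CellEvent Caspase 3/7 Green signal follows a six-hour exposure, with eight concentrations per chemical. MCF-7 cells grown in DMEM plus 10% fetal bovine serum; activity fitted in both directions against DMSO.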
# [10] = CCTE_Harrill_HTTr_CellCount_MCF7: CCTE's Cell Proliferation Assessment for the High-Throughput Transcriptomics (HTTr) Platform, Harrill Lab (AID 2284012; active = hit-call score of the fitted dose curve at least 0.9, where 1 is the maximum;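 also: cells exposed to compound for six hours; intended direction is loss of nuclei count meaning fewer cells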)
# Summary of the method: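 Cell count from high-content imaging of Hoechst-labeled nuclei serves as viability/growth readout. Chemicals were applied to MCF-7 cells in eight concentrations for six hours, with fitting in both directions relative to DMSO.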
# Chain of PGR (gene 5241) (P06401 whole entry, looked up): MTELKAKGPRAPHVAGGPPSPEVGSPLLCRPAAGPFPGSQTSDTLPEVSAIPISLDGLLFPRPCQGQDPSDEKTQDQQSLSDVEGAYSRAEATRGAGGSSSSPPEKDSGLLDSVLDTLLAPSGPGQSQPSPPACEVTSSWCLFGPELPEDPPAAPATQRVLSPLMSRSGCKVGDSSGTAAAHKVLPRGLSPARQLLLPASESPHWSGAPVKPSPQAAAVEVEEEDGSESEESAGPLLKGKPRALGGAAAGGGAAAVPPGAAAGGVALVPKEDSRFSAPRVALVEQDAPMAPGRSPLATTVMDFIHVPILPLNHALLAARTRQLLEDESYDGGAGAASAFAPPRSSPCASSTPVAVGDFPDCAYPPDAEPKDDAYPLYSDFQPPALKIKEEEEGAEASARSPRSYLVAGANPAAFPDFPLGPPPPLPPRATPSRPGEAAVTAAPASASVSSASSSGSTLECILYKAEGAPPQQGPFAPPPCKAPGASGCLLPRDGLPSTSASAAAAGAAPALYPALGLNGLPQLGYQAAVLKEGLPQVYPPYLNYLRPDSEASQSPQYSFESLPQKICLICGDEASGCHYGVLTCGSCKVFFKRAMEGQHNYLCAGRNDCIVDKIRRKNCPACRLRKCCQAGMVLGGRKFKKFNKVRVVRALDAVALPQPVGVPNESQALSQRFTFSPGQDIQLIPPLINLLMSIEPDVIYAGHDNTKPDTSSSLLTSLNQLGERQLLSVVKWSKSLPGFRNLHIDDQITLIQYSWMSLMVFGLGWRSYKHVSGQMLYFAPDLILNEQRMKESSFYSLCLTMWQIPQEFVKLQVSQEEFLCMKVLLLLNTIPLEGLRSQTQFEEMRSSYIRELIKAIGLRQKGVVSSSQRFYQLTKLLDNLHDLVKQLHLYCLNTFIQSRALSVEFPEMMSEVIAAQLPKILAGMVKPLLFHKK
# Chain of THRB (gene 7068) (P10828 whole entry, looked up, the tested form may be a part): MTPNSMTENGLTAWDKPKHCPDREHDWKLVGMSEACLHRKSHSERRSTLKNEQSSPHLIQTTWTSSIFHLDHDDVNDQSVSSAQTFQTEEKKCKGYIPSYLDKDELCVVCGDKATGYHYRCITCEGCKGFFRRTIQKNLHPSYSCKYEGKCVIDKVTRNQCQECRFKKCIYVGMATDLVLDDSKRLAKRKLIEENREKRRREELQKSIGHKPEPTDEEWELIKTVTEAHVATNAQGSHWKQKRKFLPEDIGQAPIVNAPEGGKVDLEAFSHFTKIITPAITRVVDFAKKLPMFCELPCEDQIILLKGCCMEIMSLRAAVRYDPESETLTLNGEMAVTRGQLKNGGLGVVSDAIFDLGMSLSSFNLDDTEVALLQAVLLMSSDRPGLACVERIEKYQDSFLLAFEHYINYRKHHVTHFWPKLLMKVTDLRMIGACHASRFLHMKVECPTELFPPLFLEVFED
# Chain of THRA (gene 7067) (P10827 whole entry, looked up, the tested form may be a part): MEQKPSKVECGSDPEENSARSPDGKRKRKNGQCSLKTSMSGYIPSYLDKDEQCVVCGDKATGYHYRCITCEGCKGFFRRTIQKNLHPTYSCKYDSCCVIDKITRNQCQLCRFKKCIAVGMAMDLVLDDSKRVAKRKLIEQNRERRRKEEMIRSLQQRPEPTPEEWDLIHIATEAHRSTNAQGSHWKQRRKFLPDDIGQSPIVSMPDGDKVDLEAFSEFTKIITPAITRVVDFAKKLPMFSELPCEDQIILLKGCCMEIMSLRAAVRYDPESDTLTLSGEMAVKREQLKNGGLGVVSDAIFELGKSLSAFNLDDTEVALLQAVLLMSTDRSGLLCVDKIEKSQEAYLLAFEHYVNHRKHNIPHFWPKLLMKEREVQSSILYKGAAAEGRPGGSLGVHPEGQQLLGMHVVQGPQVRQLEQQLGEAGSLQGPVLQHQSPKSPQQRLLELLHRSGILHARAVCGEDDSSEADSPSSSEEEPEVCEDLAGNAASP
# Chain of Retinoic acid receptor RXR-alpha (Homo sapiens) (P19793 whole entry, looked up): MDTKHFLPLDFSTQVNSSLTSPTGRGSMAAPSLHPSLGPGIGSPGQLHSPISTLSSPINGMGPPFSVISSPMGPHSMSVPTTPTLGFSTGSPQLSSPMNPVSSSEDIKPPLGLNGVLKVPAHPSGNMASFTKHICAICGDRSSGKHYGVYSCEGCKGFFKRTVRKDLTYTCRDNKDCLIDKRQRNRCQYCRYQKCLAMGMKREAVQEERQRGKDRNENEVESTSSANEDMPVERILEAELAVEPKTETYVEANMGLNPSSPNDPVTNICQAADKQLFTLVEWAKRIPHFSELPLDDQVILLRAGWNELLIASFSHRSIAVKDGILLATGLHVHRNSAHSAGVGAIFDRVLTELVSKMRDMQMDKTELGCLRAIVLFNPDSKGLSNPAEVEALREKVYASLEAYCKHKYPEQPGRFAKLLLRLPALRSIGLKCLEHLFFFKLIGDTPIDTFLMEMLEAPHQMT
# Chain of Thyroid hormone receptor alpha (Rattus norvegicus) + Thyroid hormone receptor beta (Rattus norvegicus) (P63059 whole entry, looked up): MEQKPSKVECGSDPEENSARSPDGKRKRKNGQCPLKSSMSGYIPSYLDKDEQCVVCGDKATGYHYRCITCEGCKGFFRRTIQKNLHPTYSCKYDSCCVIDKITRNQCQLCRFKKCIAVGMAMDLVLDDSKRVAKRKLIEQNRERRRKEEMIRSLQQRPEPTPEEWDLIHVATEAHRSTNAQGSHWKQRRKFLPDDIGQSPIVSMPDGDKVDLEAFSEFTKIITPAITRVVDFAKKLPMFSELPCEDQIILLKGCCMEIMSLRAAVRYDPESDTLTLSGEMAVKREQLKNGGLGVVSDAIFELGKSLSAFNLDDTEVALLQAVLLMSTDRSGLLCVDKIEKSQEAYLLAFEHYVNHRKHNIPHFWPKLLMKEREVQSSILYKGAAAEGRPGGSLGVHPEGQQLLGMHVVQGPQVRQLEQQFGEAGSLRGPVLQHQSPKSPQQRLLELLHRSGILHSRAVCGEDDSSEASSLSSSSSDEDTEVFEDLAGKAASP
# Chain of Thyroid hormone receptor alpha (Rattus norvegicus) + Thyroid hormone receptor beta (Rattus norvegicus) (P18113 whole entry, looked up): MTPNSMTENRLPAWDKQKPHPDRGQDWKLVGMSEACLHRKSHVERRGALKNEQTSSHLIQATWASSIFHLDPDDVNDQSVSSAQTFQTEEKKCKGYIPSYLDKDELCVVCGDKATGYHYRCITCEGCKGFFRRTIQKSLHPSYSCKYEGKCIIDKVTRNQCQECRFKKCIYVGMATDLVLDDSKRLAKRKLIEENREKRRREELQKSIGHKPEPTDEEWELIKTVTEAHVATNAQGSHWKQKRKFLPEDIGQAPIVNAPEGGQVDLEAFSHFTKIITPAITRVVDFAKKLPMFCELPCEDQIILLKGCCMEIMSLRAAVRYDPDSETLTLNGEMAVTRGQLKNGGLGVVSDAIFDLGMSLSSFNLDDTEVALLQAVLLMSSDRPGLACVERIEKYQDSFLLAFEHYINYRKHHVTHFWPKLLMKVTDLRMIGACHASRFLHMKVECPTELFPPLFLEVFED
structure (smiles),measurement,setting,value
COc1cc(C)c(/C=C/C(C)=C/C=C/C(C)=C/C(=O)O)c(C)c1C,AC50,[1],767 nM (active)
same,outcome,[2],inactive
same,outcome,[3],inactive
same,AC50,[4],593 nM (active)
COC(=O)C1=C(C)NC(C)=C(C(=O)OCCN2CCN(C(c3ccccc3)c3ccccc3)CC2)C1c1cccc([N+](=O)[O-])c1 (stereo unspecified),outcome,[5],inactive
same,outcome,[6],inactive
same,outcome,[7],inactive
CCCCC(=O)O[C@]1(C(=O)CO)[C@@H](C)C[C@H]2[C@@H]3CCC4=CC(=O)C=C[C@]4(C)[C@@]3(F)[C@@H](O)C[C@@]21C,outcome,[8],inactive
same,outcome,[9],inactive
same,outcome,[10],inactive
CC(=O)NCCCS(=O)(=O)O,outcome,[8],inactive
same,outcome,[9],inactive
same,outcome,[10],inactive
COc1ccc(Cl)cc1C(=O)NCCc1ccc(S(=O)(=O)NC(=O)NC2CCCCC2)cc1,outcome,[8],inactive
same,outcome,[9],inactive
NNc1nncc2ccccc12,outcome,[8],inactive
same,outcome,[9],inactive
CN(C)CCOC(=O)COc1ccc(Cl)cc1,outcome,[8],inactive
same,outcome,[9],inactive
same,outcome,[10],inactive
CC1(C)[C@@H](O[C@H]2O[C@H](C(=O)O)[C@@H](O)[C@H](O)[C@H]2O[C@@H]2O[C@H](C(=O)O)[C@@H](O)[C@H](O)[C@H]2O)CC[C@]2(C)[C@H]3C(=O)C=C4[C@@H]5C[C@@](C)(C(=O)O)CC[C@]5(C)CC[C@@]4(C)[C@]3(C)CC[C@@H]12,outcome,[8],inactive
same,outcome,[9],inactive
same,outcome,[10],inactive
CCOC(=O)n1ccn(C)c1=S,outcome,[8],inactive
same,outcome,[9],inactive
same,outcome,[10],inactive
Clc1cccc(Cl)c1NC1=NCCN1,outcome,[8],inactive
same,outcome,[9],inactive
same,outcome,[10],inactive
O=C(O)CN(CCN(CC(=O)O)CC(=O)O)CC(=O)O,outcome,[8],inactive
same,outcome,[9],inactive
